Laboratory results as given in PubChem BioAssay AID1159580 (chemical genetic matrix, 2015).
Among all 5,500 compounds or so, about 2,000 (36%) were called active. About 18% were inconclusive and are not listed. Cut-off read from the data, not from the text of the source: active = normalized growth mostly below about 0.91 (no sharp cut-off); inconclusive = no clear call, values can overlap the other calls; inactive = mostly above about 0.92. The list shows a part of the results.

Assay: chemical genetic growth profiling, strain panel (AID 1159580);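 note: tested at 20 µM; growth read once vehicle control cultures reached saturation at 30 °C; 1 = growth at the plate median or of vehicle wells; lower values mean less growth of the strain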
Settings: S. cerevisiae deletion strains, growth OD
[1] = locus YAL040C, strain CLN3, hits give low values
[2] = locus YCL061C, strain MRC1 (second series), hits give low values
[3] = locus YDR363W, strain ESC2, hits give low values
[4] = locus YER002W, strain NOP16, hits give low values
[5] = locus YGR229C, strain SMI1, hits give low values
[6] = locus YNL175C, strain NOP13, hits give low values
[7] = locus YNL197C, strain WHI3, hits give low values
[8] = locus YNL224C, strain SQS1, hits give low values
[9] = locus YOR083W, strain WHI5 (second series), hits give low values
[10] = locus YPL241C, strain CIN2, hits give low values
[11] = locus YAR019C, strain CDC15, hits give low values
[12] = locus YBL105C, strain PKC1, hits give low values
[13] = locus YBR135W, strain CKS1, hits give low values
[14] = locus YBR136W, strain MEC1, hits give low values
[15] = locus YBR160W, strain CDC28, hits give low values
[16] = locus YDL017W, strain CDC7, hits give low values
[17] = locus YDL028C, strain MPS1, hits give low values
[18] = locus YDL101C, strain DUN1, hits give low values
[19] = locus YDL108W, strain KIN28, hits give low values
[20] = locus YDL132W, strain cdc53, hits give low values
[21] = locus YDL214C, strain PRR2, hits give low values
[22] = locus YDR052C, strain DBF4, hits give low values
[23] = locus YDR054C, strain cdc34, hits give low values
[24] = locus YDR226W, strain ADK1, hits give low values
[25] = locus YDR477W, strain SNF1, hits give low values
[26] = locus YER123W, strain YCK3, hits give low values
[27] = locus YER133W, strain GLC7, hits give low values
[28] = locus YFL009W, strain cdc4, hits give low values
[29] = locus YFL029C, strain CAK1, hits give low values
[30] = locus YFR003C, strain YPI1, hits give low values
[31] = locus YFR019W, strain FAB1, hits give low values
[32] = locus YFR028C, strain CDC14, hits give low values
[33] = locus YGR040W, strain KSS1, hits give low values
[34] = locus YGR052W, strain FMP48, hits give low values
[35] = locus YGR092W, strain DBF2, hits give low values
[36] = locus YHR030C, strain SLT2, hits give low values
[37] = locus YHR079C, strain IRE1, hits give low values
[38] = locus YHR082C, strain KSP1, hits give low values
[39] = locus YHR205W, strain SCH9, hits give low values
[40] = locus YIL147C, strain SLN1, hits give low values
[41] = locus YJL095W, strain BCK1, hits give low values
[42] = locus YJL128C, strain PBS2, hits give low values
[43] = locus YJL157C, strain FAR1, hits give low values
[44] = locus YJR016C, strain ILV3, hits give low values
[45] = locus YJR066W, strain TOR1 (second series), hits give low values
[46] = locus YJR066W, strain TOR1, hits give low values
[47] = locus YKL048C, strain ELM1, hits give low values
[48] = locus YKL067W, strain YNK1, hits give low values
[49] = locus YKL101W, strain HSL1, hits give low values
[50] = locus YKL193C, strain SDS22, hits give low values
[51] = locus YKL203C, strain TOR2, hits give low values
[52] = locus YLR113W, strain HOG1, hits give low values
[53] = locus YLR133W, strain CKI1, hits give low values
[54] = locus YLR403W, strain SFP1, hits give low values
[55] = locus YML070W, strain DAK1, hits give low values
[56] = locus YMR001C, strain CDC5, hits give low values
[57] = locus YMR205C, strain PFK2 (second series), hits give low values
[58] = locus YMR277W, strain FCP1, hits give low values
[59] = locus YNL006W, strain LST8, hits give low values
[60] = locus YNL020C, strain ARK1, hits give low values
[61] = locus YNL161W, strain CBK1, hits give low values
[62] = locus YNL183C, strain NPR1, hits give low values
[63] = locus YNL207W, strain RIO2, hits give low values
[64] = locus YNL222W, strain SSU72, hits give low values
[65] = locus YNL307C, strain MCK1 (second series), hits give low values
[66] = locus YOL078W, strain AVO1, hits give low values
[67] = locus YOL136C, strain PFK27, hits give low values
[68] = locus YOR061W, strain CKA2, hits give low values
[69] = locus YOR119C, strain RIO1, hits give low values
[70] = locus YOR231W, strain MKK1, hits give low values
[71] = locus YOR329C, strain SCD5, hits give low values
[72] = locus YPL031C, strain PHO85, hits give low values
[73] = locus YPL153C, strain RAD53, hits give low values
[74] = locus YPL204W, strain HRR25, hits give low values
[75] = locus YPL209C, strain IPL1, hits give low values
[76] = locus YPL256C, strain CLN2, hits give low values
[77] = locus YPR025C, strain CCL1, hits give low values
[78] = locus YPR106W, strain ISR1, hits give low values
[79] = locus YPR111W, strain DBF20, hits give low values
[80] = strain NNK1, hits give low values
[81] = strain TSCII, hits give low values

Measured: normalized growth

CCCCCC[C@@H]([C@@H](C)O)n1cnc2c(N)ncnc21
inactive: [1] 1.02 | [2] 1 | locus YDR150W, strain NUM1, hits give low values 1.01 | [3] 1 | [4] 1.01 | [5] 0.945 | locus YJR075W, strain HOC1, hits give low values 0.99 | locus YMR263W, strain SAP30, hits give low values 1 | locus YNL128W, strain TEP1, hits give low values 0.992 | [6] 1.02 | [7] 1.01 | [8] 0.992 | [9] 1.06 | [10] 1

CC(C)CSc1nnc(CSCc2nc(-c3ccc(Cl)cc3)cs2)n1C
inactive: [11] 0.979 | [12] 0.964 | [13] 0.968 | [14] 0.964 | [15] 0.97 | [16] 0.974 | [17] 0.966 | [18] 0.958 | [19] 0.96 | [20] 0.961 | [21] 0.94 | [22] 0.974 | [23] 0.968 | [24] 0.974 | [25] 0.965 | [26] 0.913 | [27] 0.954 | [28] 0.976 | [29] 0.973 | [30] 0.965 | [31] 0.946 | [32] 0.97 | [33] 0.931 | [34] 0.979 | [35] 0.981 | [36] 1.03 | [37] 1.06 | [38] 1.03 | [39] 0.988 | [40] 0.962 | [41] 0.956 | [42] 0.929 | [43] 0.956 | [44] 0.971 | [45] 0.961 | [46] 1.05 | [47] 0.954 | [48] 0.95 | [49] 0.925 | [50] 0.971 | [51] 1.02 | [52] 0.865 | [53] 0.927 | [54] 0.948 | [55] 0.929 | [56] 0.973 | [57] 0.961 | [58] 0.966 | [59] 0.979 | [60] 0.941 | [61] 0.973 | [62] 1.01 | [63] 0.967 | [64] 0.972 | [65] 0.974 | [66] 0.964 | [67] 0.882 | [68] 0.939 | [69] 1.01 | [70] 0.944 | [71] 0.974 | [72] 0.95 | [73] 0.96 | [74] 0.917 | [75] 0.974 | [76] 0.999 | [77] 0.969 | [78] 0.962 | [79] 0.95 | [80] 0.966 | [81] 0.969

O=C(CSCc1nc(-c2ccc(Cl)cc2)cs1)N/N=C\c1cccs1
inactive: [11] 0.984 | [12] 0.97 | [13] 0.969 | [14] 0.972 | [15] 0.969 | [16] 0.97 | [17] 0.973 | [18] 0.978 | [19] 0.975 | [20] 0.966 | [21] 0.91 | [22] 0.98 | [23] 0.97 | [24] 0.972 | [25] 0.953 | [26] 0.908 | [27] 0.946 | [28] 0.971 | [29] 0.973 | [30] 0.962 | [31] 0.929 | [32] 0.963 | [33] 0.935 | [34] 0.948 | [35] 0.98 | [36] 1.01 | [37] 1.03 | [38] 0.998 | [39] 0.935 | [40] 0.975 | [41] 0.936 | [42] 0.924 | [43] 0.95 | [44] 0.974 | [45] 0.951 | [46] 1.02 | [47] 0.944 | [48] 0.932 | [49] 0.921 | [50] 0.972 | [51] 1 | [53] 0.917 | [54] 0.933 | [55] 0.93 | [56] 0.976 | [57] 0.942 | [58] 0.98 | [59] 0.973 | [60] 0.925 | [61] 0.969 | [62] 0.971 | [63] 0.967 | [64] 0.974 | [65] 0.956 | [66] 0.966 | [67] 0.866 | [68] 0.943 | [69] 0.994 | [70] 0.927 | [71] 0.975 | [72] 0.96 | [73] 0.969 | [74] 0.906 | [75] 0.969 | [76] 0.965 | [77] 0.979 | [78] 0.97 | [79] 0.952 | [80] 0.966 | [81] 0.968
active: [52] 0.831

C=CCc1ccccc1OCC(O)CN[C@]1(C)CCC[C@H](C(C)(C)NC(=O)CBr)C1 (some centres not stated)
inactive: [1] 1.01 | [4] 1.02 | [5] 1.01 | [6] 1.08 | [7] 1.03 | [8] 1.02 | [9] 1.09

CC1(NCC(O)COc2cccc3[nH]ccc23)CCC(C(C)(C)NC(=O)CBr)CC1 (configuration not stated)
inactive: [1] 1.04 | [2] 0.993 | [3] 1.03 | [4] 1.03 | locus YGR078C, strain PAC10, hits give low values 1 | [5] 0.997 | locus YMR307W, strain GAS1, hits give low values 0.99 | [6] 1.02 | [7] 1.02 | [8] 1.06 | locus YNL322C, strain KRE1, hits give low values 0.973 | [9] 1.02 | locus YPL055C, strain LGE1, hits give low values 0.968 | [10] 1
